SMN2 splice up: enhancers of SMN2 splice variant expression; AID 1458; 210,000 tested, 2.8% active; HEK293 SMN2-luciferase splicing reporter, luminescence, 30-36 h; Potency, µM (highest dose often 46.1 µM), for inactives: at the top dose activity change, positive = activation, hits mostly activators; also: % of control where 0% means no effect; nearly all actives have a fitted effect of over 55% in size
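HEK293 cells carry an SMN2 […]–luciferase reporter in which exon 7 inclusion puts luciferase in frame. Cells were plated 10-12 h before compound addition, then incubated 30-36 h at 37C. ONE-Glo luminescence was read; sodium butyrate at 4.5 mM final served as control.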
FLuc modulator: counter-screen for miR-21 project: firefly luciferase inhibitors or activators | P08659 | purified FLuc, Km substrates, luminescence inhibition | Potency, µM (series often up to 57.5 µM), for inactives: at the top dose activity change, negative = inhibition, usual class: inhibitors | 360,000 tested, 6.9% active | AID 588342;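 also: plate controls were vehicle for no effect and reference inhibitor for full effect; nearly all actives have a fitted effect of over 55% in size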
Target sequence (P08659 whole entry, looked up): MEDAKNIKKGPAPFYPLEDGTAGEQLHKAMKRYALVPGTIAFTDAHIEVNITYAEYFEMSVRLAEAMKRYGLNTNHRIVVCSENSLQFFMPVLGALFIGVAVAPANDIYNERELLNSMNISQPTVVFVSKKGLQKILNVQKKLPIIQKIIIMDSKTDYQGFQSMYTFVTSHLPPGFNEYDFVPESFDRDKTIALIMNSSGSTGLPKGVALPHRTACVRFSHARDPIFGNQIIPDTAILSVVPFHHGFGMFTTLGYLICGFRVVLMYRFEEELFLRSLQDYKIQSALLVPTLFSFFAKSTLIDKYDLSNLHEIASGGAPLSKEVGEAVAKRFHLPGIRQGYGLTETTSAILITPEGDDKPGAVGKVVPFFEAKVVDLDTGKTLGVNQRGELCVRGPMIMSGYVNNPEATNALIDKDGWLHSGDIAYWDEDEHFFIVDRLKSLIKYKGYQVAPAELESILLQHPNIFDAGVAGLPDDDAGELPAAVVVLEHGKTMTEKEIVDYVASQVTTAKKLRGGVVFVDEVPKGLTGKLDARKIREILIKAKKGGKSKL
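Biochemical qHTS of compounds, final roughly 60 µM downward over six points, against 10 nM purified firefly luciferase using Km concentrations of substrates (10 uM D-luciferin, 10 uM ATP) in Tris acetate pH 7.5 buffer; luminescence output.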
ELG1 genotoxic: induces genotoxicity in HEK293T cells with luciferase-tagged ELG1 | Potency, µM (titrated, usually from 46 µM), for the others: top-dose activity change, positive = activation, hits mostly activators | 330,000 tested, 1.3% active | AID 504466 | HEK293T ELG1-luciferase reporter, luminescence, 16 h; also: % of control where 0% means no effect; nearly all actives have a fitted effect of over 60% in size
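HEK293T cells expressing luciferase-tagged ELG1 were exposed to compound or DMSO vehicle for 16 hr at 37 °C and 5% CO2. Luciferase activity was then measured with ONE-Glo after 30 min at room temperature.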
NPC1 promoter act: activators of NPC1 promoter; Huh7 NPC1 promoter luciferase reporter, 24 h; Potency, µM (highest dose often 9.22 µM), without a hit: top-dose activation, usual class: activators; 320,000 tested, 2.4% active; also: % of control where 0% means no effect; nearly all actives have a fitted effect of over 60% in size
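Stably transfected Huh7 (NPC1 promoter→luciferase), 1500 cells/well in Opti-MEM + 10% FBS, 2 h settle, then compound 24 h at 37 °C. Luminescence after 10 min with Amplite reagent.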
Rab9 promoter act: activators of Rab9 promoter. Huh7 Rab9 promoter-luciferase reporter, luminescence, 24 h. 320,000 tested, 2.8% active. Potency, µM (doses to about 9.22 µM), for inactives: at the top dose activation, negative = inhibition, actives largely listed as activators; also: % of control where 0% means no effect; nearly all actives have a fitted effect of over 60% in size
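Rab9 promoter-driven luciferase in stably transfected Huh7 cells; 1500 cells/well rested 2 h, exposed to compound in DMSO for 24 h at 37 °C, 5% CO2. Luminescence read 10 min after adding luciferase reagent at ambient temperature.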
* = called active by the depositor; ? = inconclusive; . = not tested or not shown; [ ] = another dose, or the depositor's remark. In the library only some 7.5% were active in any assay of this set; here they are far more common. Calls follow the shape of the dose curve; as a rule, active = well fitted curve in the direction sought with a large enough effect; inconclusive = small, poorly fitted or top-dose-only effect, or another doubt; inactive = no such curve, though single readings can be large; an effect the other way counts as inactive or inconclusive. Potency is read from the fitted curve at half-maximal effect.

SMILES | SMN2 splice up | FLuc modulator | ELG1 genotoxic | NPC1 promoter act | Rab9 promoter act
COc1ccc(OC)c(C2CC(=O)c3c([nH]c(C(=O)OCc4ccc(C)cc4)c3C)C2)c1 (stereo not drawn) | 1% | -7% | . | . | .
CCn1c(SCC(N)=O)nnc1-c1ccc(S(=O)(=O)N2CCN(C)CC2)cc1 | 7% | 3% | -6% | -2% | -2%
Cc1cc(C)cc(Oc2ccc(-c3nnc(-c4ccccc4)o3)cc2[N+](=O)[O-])c1 | 0% | 2% | -1% | -1% | 0%
Cc1cc(Br)ccc1OCc1nc(-c2cccnc2)no1 | ? | ? | 21µM* | 29% | ?
Cc1ccc(N/N=C(\C#N)C(N)=S)cc1C | -2% | ? | -5% | 5% | 1%
CN(C)Cc1c(O)ccc2cc(-c3nc4ccccc4n3C)c(=O)oc12 | . | 4% | ? | 28% | 16%
COc1cccc(/C=C2\Oc3cc(OCC(=O)N4CCCC4)ccc3C2=O)c1OC | . | 9.5µM* | 2% | -3% | -1%
O=C(N/N=C/c1ccccc1Cl)c1ccncc1 | . | ? | 1% | 0% | 10%
O=C1/C(=C/c2ccc(O)cc2)CCc2ccc([N+](=O)[O-])cc21 | 8% | -20% | 0% | -6% | -1%
COc1cc(/C=C/C(=O)c2ccc(C)c([N+](=O)[O-])c2)cc(OC)c1O | -10% | -16% | 15% | -1% | -9%
Cc1ccc(C(=O)OCC(=O)N2CCC(C)CC2)cc1S(=O)(=O)N1CCCCC1 | . | 17µM* | 3% | 0% | 3%
C/C(=N\NC(=O)c1ccc(O)cc1O)c1cccnc1 | . | 9.5µM* | 11% | 24% | ?
Cc1ccc(/C(N)=N/OC(=O)c2cccs2)cc1 | 26%[1.84 µM] | 1.9µM* | 15µM* | ? | 4.5µM*
Cn1ccsc1=NC(=O)c1cccc(OC(F)F)c1 | . | 15µM* | ? | 3.5µM* | ?
COc1ccc(CNC(=O)C2CCN(S(=O)(=O)c3ccc(F)cc3)CC2)cc1 | 7% | -1% | . | . | .
Cn1c(Cl)c(/C=N/OC(=O)c2ccccc2Cl)c2ccccc21 | -1% | 6.7µM* | -2% | 2% | -1%
COc1ccc(C(=O)N/C(=C\c2ccc(SC)cc2)C(=O)NCCCn2ccnc2)cc1OC | . | . | 2% | . | .
COC(=O)c1ccc(Sc2ccc(C)cc2)c(N)c1 | -16% | 19µM* | 3% | 15% | 24%
O=C(COc1ccccc1/C=C1\SC(=S)NC1=O)Nc1ccc(F)cc1 | . | . | -6% | . | .
Cc1nn(-c2ccc(F)cc2)c(Cl)c1C(=O)NCC1CCCO1 (stereo not drawn) | . | 4% | 3% | 2% | 0%
CCOC(=O)Nc1ccc(C(=O)Oc2ccccc2)c(O)c1 | 8% | 15µM* | 16% | 19% | ?
COc1cc(C(=O)NC2=NCCS2)cc(OC)c1OC | ? | 0% | -1% | 2% | 3%
CC1=NN(c2ccccc2)C(=O)/C1=C/c1cccc(C)c1 | . | 24µM* | 7% | -4% | 1%
COc1ccc(-c2csc(C)n2)cc1OC | -13% | ? | 14% | 2% | 8%
Cc1ccc(NC(=O)CC2Nc3ccccc3NC2=O)cc1Cl (stereo not drawn) | -5% | 24µM* | ? | 15% | 23%
SMILES | SMN2 splice up | FLuc modulator | ELG1 genotoxic | NPC1 promoter act | Rab9 promoter act
COc1cc([N+](=O)[O-])ccc1NC(=O)Nc1ccc2c(c1)OCCO2 | 8% | 6.7µM* | 3% | 5% | ?
O=C(Nc1ccc(OCC(=O)N2CCC(Cc3ccccc3)CC2)cc1)c1ccco1 | -12% | 27µM* | -1% | 2% | -6%
CC(=O)c1ccc(OCc2cc(C(=O)NC(C)CCn3cccn3)no2)cc1 (stereo not drawn) | . | 15µM* | 18µM* | 2.8µM* | 4µM*
O=C(COCc1cc(-c2ccc(F)cc2)on1)Nc1cc(Cl)cc(Cl)c1 | . | -3% | . | . | .
CC(C)(C)c1cc(C(C)(C)C)c2oc(=O)c(-c3nc4ccccc4[nH]3)cc2c1 | . | 6% | . | . | .
Cc1cccc(-c2ccc(C=Nc3c(C)n(C)n(-c4ccccc4)c3=O)o2)c1 | -8% | 24µM* | 0% | 7% | 9%
O/C(=C\c1nc2ccccc2nc1/C=C(\O)c1ccccc1)c1ccccc1 | ? | 1.1µM* | -7% | 3.2µM* | 4.5µM*
O=C(CCCCCn1c(=O)c2sccc2n(CC(=O)Nc2cccc(Cl)c2)c1=O)NCc1ccc2c(c1)OCO2 | -16% | -10% | . | . | .
CC1(C)C(=O)N(CC(=O)Nc2cccc(F)c2)c2ccc(S(=O)(=O)N3CCCCC3)cc21 | . | -1% | . | . | .
CC(C)(C)c1ccc(-c2csc(NNC3=NCCCCC3)n2)cc1 | -15% | 15µM* | ? | 2% | -1%
COc1ccc(/C=N/N2CCN(c3ccccc3OC)CC2)cc1OC | 17% | ? | ? | -5% | 1%
CNc1nnc(-c2cc3ccccc3oc2=O)s1 | 13µM* | 4.8µM* | 18µM* | 1.4µM* | 1.4µM*
COC(=O)CSc1nc2cc(OC)ccc2cc1C#N | . | 9.5µM* | 1.5µM* | 1.4µM* | 1.4µM*
CC(=O)Nc1ccc(NC(=O)C(C)OC(=O)C2CCCCC2)cc1 (stereo not drawn) | . | 6% | 0% | 2% | -8%
COC(=O)c1ccc(NC(=O)NC2CCCCC2)cc1 | 13µM* | ? | 17% | ? | 16%
Nc1cccc(C#Cc2ccc3c(=O)c4ccccc4oc3c2)c1 | . | ? | ? | 18% | 0.56µM*
CC(NC(=O)C1CCN(S(=O)(=O)c2ccc(F)cc2)CC1)c1ccccc1 (stereo not drawn) | -14% | -4% | . | . | .
COc1cccc(C(=O)Nc2ccc(C(=O)c3ccccc3)cc2)c1 | . | ? | 8% | 7% | -3%
Cc1ccc(C2=NC(c3ccc(F)cc3)=Nc3ccc(C)cc3N2)cc1 | 9% | -1% | . | . | .
Cc1ccc2c(c1)cc1c(=O)n(CC(=O)N3CCCC3)nc(C)n12 | . | 2% | 0% | -3% | 2%
O=C1/C(=C/c2ccc(O)cc2)COc2ccccc21 | . | 0.76µM* | 10µM* | 0% | -2%
c1ccc2c(c1)CCN(c1nc3cc4c(cc3s1)OCO4)C2 | 2.2µM* | 1.3µM* | 0.46µM* | 1.6µM* | 1.3µM*
